# Tests used:
# Test in all cases: DAPPL (digital affinity profiling via proximity ligation, sequencing); 10 mM Tris-HCl pH 7.5, 50 mM NaCl, 1 mM DTT, 4% glycerol, room temperature, 30 min; GST-TFs on glutathione beads, 16-mer random dsDNA library, 0.1% formaldehyde crosslink after washing; high values mean tight binding
# FEV = molecular target: T1, FEV (Homo sapiens, UniProt Q99581 1-238); conditions: protein: recombinant; tags: N-terminal GST; dsDNA, one strand shown
# T1 sequence: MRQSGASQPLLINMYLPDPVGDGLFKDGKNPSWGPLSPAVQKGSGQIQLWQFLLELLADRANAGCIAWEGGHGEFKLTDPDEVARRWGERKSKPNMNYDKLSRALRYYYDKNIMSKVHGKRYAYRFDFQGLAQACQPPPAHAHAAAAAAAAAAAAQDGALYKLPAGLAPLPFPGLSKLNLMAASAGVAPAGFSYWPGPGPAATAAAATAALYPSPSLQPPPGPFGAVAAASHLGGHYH
# How it was run: (§1)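 Binding signal is defined as a hexamer's read frequency for one factor over its frequency for the tag-only sample. To obtain reads, GST-fused human transcription factors were expressed in yeast, captured on glutathione beads, barcoded with DNA and pooled with that sample. Pools met 200 nmole of a 16-mer random double-stranded DNA library in Tris/NaCl/DTT/glycerol buffer for 30 min at room temperature before washing, 0.1% formaldehyde crosslinking, proximity ligation (BsaI/T4 ligase, 1 h, 37 °C), PCR and Illumina NextSeq500 sequencing.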
# ETV5 = ETV5 (Homo sapiens, UniProt P41161 1-510); conditions: protein: recombinant; tags: N-terminal GST; dsDNA, one strand shown
# How it was run: as §1
# HSF1 = HSF1 (Homo sapiens, UniProt Q00613 1-529); conditions: protein: recombinant; tags: N-terminal GST; chain copies: 3; dsDNA, one strand shown
# How it was run: as §1
# SPIC = molecular target: T2, SPIC (Homo sapiens, UniProt Q8N5J4 1-248); conditions: protein: recombinant; tags: N-terminal GST; dsDNA, one strand shown
# T2 sequence: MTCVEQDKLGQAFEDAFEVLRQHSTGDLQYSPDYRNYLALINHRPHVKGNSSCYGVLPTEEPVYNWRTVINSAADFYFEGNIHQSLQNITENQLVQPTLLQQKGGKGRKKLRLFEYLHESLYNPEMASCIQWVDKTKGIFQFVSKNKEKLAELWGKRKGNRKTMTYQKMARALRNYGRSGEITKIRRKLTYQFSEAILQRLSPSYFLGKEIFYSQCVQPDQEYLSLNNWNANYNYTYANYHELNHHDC
# How it was run: as §1
# ELF4 = ELF4 (Homo sapiens, UniProt Q99607 1-663); conditions: protein: recombinant; tags: N-terminal GST; dsDNA, one strand shown
# How it was run: as §1
# ELK4 = molecular target: T3, ELK4 (Homo sapiens, UniProt P28324-2 1-405); conditions: protein: recombinant; tags: N-terminal GST; dsDNA, one strand shown
# T3 sequence: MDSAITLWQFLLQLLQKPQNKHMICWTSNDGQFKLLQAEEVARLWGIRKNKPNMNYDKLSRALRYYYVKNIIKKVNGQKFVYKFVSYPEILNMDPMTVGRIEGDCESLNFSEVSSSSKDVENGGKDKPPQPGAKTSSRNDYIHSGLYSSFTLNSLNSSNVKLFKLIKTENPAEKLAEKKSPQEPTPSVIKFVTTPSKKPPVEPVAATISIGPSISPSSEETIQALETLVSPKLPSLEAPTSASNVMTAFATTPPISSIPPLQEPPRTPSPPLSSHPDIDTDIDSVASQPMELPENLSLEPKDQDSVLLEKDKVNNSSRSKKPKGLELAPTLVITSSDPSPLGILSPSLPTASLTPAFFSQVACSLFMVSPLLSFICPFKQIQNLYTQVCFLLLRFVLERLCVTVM
# How it was run: as §1
# ETV2 = molecular target: T4, ETV2 (Homo sapiens, UniProt O00321 1-342); conditions: protein: recombinant; tags: N-terminal GST; dsDNA, one strand shown
# T4 sequence: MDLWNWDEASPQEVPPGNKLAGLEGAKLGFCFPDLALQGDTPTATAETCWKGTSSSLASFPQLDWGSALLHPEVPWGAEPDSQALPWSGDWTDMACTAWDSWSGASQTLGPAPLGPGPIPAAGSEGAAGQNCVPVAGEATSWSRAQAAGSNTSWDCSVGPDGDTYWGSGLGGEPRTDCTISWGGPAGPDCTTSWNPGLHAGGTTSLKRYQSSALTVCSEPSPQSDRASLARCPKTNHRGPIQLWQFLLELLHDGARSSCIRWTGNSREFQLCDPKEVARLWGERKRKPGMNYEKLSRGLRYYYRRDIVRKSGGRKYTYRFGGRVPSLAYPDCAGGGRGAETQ
# How it was run: as §1
# ELF3 = molecular target: T5, ELF3 (Homo sapiens, UniProt P78545 1-371); conditions: protein: recombinant; tags: N-terminal GST; dsDNA, one strand shown
# T5 sequence: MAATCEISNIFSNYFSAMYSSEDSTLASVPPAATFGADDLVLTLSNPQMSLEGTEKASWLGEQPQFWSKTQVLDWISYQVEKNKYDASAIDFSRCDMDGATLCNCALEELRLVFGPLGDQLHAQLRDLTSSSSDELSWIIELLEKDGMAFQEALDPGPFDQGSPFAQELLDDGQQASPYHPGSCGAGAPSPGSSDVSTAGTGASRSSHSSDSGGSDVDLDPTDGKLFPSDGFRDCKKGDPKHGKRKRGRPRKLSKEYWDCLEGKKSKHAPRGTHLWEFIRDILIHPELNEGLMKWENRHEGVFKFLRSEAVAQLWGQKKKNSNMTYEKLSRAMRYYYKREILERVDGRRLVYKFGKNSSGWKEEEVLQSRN
# How it was run: as §1
# CRX = CRX (Homo sapiens, UniProt O43186 1-299); conditions: protein: recombinant; tags: N-terminal GST; dsDNA, one strand shown
# How it was run: as §1
# ETV1 = ETV1 (Homo sapiens, UniProt P50549 1-477); conditions: protein: recombinant; tags: N-terminal GST; dsDNA, one strand shown
# How it was run: as §1
# ERF = molecular target: T6, ERF (Homo sapiens, UniProt P50548 1-548); conditions: protein: recombinant; tags: N-terminal GST; dsDNA, one strand shown
# T6 sequence: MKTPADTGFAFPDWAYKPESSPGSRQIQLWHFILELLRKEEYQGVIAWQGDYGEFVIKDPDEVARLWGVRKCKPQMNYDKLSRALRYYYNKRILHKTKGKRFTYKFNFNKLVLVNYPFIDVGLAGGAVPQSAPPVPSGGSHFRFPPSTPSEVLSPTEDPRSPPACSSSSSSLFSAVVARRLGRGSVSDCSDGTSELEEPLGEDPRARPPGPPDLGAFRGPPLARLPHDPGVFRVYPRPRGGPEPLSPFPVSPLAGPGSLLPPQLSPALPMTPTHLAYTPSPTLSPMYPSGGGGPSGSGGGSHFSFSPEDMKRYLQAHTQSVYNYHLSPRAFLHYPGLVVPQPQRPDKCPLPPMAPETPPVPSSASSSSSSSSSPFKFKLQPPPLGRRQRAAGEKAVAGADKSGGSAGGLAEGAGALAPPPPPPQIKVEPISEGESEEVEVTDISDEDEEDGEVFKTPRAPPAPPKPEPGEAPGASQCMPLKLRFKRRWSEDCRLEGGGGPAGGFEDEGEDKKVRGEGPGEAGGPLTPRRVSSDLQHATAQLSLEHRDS
# How it was run: as §1
# ETV3L = molecular target: T7, ETV3L (Homo sapiens, UniProt Q6ZN32 1-361); conditions: protein: recombinant; tags: N-terminal GST; dsDNA, one strand shown
# T7 sequence: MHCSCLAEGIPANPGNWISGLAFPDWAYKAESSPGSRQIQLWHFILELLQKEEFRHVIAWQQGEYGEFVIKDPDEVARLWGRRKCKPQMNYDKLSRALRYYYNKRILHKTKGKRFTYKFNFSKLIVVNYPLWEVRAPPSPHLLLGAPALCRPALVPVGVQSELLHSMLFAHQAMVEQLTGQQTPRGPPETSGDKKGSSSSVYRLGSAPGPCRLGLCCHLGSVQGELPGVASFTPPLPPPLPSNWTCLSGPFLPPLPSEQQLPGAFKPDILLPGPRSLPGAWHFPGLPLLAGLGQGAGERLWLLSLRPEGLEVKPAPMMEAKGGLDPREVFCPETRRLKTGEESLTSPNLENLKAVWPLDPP
# How it was run: as §1
# ETS2 = molecular target: T8, ETS2 (Homo sapiens, UniProt P15036 1-469); conditions: protein: recombinant; tags: N-terminal GST; dsDNA, one strand shown
# T8 sequence: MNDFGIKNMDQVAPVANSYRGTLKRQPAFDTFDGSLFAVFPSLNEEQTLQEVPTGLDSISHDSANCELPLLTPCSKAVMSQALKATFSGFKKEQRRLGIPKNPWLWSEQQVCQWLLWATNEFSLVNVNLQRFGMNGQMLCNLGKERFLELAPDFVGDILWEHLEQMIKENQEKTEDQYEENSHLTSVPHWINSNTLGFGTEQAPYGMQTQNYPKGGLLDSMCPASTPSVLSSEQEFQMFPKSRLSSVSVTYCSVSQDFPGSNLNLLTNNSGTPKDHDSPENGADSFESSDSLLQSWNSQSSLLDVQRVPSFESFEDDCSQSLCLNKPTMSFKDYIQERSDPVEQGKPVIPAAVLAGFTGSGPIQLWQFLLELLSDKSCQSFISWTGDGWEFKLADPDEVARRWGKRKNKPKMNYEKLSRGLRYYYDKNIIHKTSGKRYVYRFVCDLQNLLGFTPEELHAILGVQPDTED
# How it was run: as §1
# SPDEF = molecular target: T9, SPDEF (Homo sapiens, UniProt O95238 1-335); conditions: protein: recombinant; tags: N-terminal GST; dsDNA, one strand shown
# T9 sequence: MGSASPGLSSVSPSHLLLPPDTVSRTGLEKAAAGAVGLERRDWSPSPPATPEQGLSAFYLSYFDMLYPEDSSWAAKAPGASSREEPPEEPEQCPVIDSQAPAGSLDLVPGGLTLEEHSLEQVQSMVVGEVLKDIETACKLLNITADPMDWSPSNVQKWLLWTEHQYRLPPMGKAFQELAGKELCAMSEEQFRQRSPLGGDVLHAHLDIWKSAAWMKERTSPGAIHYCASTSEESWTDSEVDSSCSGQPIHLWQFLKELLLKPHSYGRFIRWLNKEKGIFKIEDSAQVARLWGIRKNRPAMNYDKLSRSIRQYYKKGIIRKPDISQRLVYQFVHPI
# How it was run: as §1
# ETV7 = molecular target: T10, ETV7 (Homo sapiens, UniProt Q9Y603 1-341); conditions: protein: recombinant; tags: N-terminal GST; dsDNA, one strand shown
# T10 sequence: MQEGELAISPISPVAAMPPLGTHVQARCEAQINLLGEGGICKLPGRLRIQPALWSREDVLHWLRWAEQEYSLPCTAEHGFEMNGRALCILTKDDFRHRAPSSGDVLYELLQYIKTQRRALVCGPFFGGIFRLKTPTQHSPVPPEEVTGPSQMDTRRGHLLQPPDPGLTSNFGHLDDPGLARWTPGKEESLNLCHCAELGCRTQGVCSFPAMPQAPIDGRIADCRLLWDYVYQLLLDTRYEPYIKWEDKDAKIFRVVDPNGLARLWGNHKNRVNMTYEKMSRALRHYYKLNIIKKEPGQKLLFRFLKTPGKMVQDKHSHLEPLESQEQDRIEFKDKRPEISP
# How it was run: as §1
# ELF5 = molecular target: T11, ELF5 (Homo sapiens, UniProt Q9UKW6-2 1-255); conditions: protein: recombinant; tags: N-terminal GST; dsDNA, one strand shown
# T11 sequence: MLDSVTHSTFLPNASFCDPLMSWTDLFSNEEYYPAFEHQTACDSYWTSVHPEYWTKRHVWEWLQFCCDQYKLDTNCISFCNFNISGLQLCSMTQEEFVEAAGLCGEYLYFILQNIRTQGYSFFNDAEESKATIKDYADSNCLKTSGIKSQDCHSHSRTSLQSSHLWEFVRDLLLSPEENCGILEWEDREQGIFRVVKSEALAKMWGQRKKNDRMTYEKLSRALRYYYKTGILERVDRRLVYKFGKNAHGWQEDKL
# How it was run: as §1
# ETV3 = molecular target: T12, ETV3 (Homo sapiens, UniProt P41162-2 1-143); conditions: protein: recombinant; tags: N-terminal GST; dsDNA, one strand shown
# T12 sequence: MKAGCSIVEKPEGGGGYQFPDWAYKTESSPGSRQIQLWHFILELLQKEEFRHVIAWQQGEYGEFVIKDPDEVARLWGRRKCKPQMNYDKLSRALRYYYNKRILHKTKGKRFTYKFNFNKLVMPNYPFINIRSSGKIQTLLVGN
# How it was run: as §1
# ETV6 = ETV6 (Homo sapiens, UniProt P41212 1-452); conditions: protein: recombinant; tags: N-terminal GST; dsDNA, one strand shown
# How it was run: as §1
# Chain of ETV5 (P41161 whole entry): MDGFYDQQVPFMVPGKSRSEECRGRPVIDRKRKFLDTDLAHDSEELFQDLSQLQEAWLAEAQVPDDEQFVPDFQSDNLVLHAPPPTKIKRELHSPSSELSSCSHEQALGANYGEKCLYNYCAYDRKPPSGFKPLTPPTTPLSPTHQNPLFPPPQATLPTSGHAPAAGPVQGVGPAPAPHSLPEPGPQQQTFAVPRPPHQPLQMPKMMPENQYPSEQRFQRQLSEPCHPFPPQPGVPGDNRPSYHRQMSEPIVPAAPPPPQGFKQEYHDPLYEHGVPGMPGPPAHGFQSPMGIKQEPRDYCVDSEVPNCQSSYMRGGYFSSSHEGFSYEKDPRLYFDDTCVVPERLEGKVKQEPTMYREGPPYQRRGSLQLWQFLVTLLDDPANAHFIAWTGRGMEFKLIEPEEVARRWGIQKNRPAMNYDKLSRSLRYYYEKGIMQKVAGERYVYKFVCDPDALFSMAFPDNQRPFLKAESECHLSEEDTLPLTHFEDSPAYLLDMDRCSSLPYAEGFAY
# Chain of ETV1 (P50549 whole entry): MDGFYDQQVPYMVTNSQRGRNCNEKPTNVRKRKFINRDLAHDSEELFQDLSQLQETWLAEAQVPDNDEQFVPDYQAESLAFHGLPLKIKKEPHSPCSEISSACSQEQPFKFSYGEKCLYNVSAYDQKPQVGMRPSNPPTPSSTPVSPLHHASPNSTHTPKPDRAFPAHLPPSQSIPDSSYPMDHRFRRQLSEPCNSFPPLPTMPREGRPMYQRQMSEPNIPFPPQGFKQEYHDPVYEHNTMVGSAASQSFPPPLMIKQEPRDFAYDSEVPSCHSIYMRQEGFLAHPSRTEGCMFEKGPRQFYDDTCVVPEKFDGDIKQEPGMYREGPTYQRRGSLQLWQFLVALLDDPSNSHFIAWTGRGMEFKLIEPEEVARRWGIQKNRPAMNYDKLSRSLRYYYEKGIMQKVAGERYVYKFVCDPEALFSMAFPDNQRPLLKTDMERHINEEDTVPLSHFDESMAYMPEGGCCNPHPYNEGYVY
# Chain of ELF4 (Q99607 whole entry): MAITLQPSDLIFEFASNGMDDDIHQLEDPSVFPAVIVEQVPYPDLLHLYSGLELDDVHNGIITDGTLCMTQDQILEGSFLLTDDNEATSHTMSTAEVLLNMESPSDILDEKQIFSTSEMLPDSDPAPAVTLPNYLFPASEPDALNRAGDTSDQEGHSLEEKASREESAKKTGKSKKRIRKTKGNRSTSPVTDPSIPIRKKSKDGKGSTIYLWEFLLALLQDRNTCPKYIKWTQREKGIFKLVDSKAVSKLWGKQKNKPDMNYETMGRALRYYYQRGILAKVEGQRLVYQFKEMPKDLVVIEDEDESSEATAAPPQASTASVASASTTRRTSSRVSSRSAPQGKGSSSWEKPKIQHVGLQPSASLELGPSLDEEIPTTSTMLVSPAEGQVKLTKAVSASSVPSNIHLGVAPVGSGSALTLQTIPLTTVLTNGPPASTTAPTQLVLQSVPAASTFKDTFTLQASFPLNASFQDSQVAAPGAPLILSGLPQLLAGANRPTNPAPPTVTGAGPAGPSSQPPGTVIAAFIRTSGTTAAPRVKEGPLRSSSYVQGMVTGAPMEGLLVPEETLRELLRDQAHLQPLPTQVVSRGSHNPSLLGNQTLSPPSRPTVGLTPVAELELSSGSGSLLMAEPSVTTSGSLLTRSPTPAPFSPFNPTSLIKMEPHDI
# Chain of CRX (O43186 whole entry): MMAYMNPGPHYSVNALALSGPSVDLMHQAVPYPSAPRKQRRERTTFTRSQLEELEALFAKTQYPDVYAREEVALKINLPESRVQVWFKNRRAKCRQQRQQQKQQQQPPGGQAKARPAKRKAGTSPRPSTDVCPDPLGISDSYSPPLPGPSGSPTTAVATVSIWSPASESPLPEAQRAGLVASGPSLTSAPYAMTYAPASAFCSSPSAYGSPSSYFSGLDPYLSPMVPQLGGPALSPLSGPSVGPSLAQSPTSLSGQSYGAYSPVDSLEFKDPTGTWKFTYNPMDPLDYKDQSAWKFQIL
# Chain of HSF1 (Q00613 whole entry): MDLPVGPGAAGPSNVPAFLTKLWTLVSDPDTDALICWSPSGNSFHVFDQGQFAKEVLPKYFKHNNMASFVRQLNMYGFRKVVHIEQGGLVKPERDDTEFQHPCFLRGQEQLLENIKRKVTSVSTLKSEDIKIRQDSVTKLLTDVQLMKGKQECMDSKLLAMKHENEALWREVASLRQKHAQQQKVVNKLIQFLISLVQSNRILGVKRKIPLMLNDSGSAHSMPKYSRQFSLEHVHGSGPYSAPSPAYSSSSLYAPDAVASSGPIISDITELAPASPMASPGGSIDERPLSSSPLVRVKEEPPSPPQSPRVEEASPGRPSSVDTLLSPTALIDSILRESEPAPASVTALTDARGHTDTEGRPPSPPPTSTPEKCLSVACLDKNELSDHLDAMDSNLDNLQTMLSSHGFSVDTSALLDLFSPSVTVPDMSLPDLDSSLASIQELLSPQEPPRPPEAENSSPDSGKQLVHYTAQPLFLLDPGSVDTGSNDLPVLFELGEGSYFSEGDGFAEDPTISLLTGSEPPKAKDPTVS
# Chain of ETV6 (P41212 whole entry): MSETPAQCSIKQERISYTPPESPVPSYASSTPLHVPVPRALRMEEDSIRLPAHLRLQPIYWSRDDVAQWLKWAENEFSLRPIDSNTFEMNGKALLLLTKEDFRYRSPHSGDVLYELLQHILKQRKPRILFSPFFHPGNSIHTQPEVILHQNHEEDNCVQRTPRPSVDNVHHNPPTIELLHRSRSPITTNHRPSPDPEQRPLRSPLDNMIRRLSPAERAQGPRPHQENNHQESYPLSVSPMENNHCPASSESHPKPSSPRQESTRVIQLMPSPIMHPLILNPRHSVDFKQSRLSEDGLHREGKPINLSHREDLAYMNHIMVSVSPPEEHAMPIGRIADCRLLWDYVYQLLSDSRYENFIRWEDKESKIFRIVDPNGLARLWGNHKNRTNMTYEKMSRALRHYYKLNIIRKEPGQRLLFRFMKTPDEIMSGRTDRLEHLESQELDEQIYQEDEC
sequence,measurement,setting,value
AGCCTT,binding signal,FEV,"1.15 fold enrichment (6-mer frequency, TF over GST control)"
same,binding signal,ETV5,"1.13 fold enrichment (6-mer frequency, TF over GST control)"
same,binding signal,HSF1,"1.26 fold enrichment (6-mer frequency, TF over GST control)"
same,binding signal,SPIC,"1.17 fold enrichment (6-mer frequency, TF over GST control)"
same,binding signal,ELF4,"1.18 fold enrichment (6-mer frequency, TF over GST control)"
same,binding signal,ELK4,"1.03 fold enrichment (6-mer frequency, TF over GST control)"
same,binding signal,ETV2,"1.2 fold enrichment (6-mer frequency, TF over GST control)"
same,binding signal,ELF3,"1.23 fold enrichment (6-mer frequency, TF over GST control)"
same,binding signal,CRX,"1.42 fold enrichment (6-mer frequency, TF over GST control)"
same,binding signal,ETV1,"1.17 fold enrichment (6-mer frequency, TF over GST control)"
same,binding signal,ERF,"1.21 fold enrichment (6-mer frequency, TF over GST control)"
same,binding signal,ETV3L,"1.11 fold enrichment (6-mer frequency, TF over GST control)"
same,binding signal,ETS2,"1.07 fold enrichment (6-mer frequency, TF over GST control)"
same,binding signal,SPDEF,"1.02 fold enrichment (6-mer frequency, TF over GST control)"
same,binding signal,ETV7,"1.1 fold enrichment (6-mer frequency, TF over GST control)"
same,binding signal,ELF5,"1.1 fold enrichment (6-mer frequency, TF over GST control)"
same,binding signal,ETV3,"1.18 fold enrichment (6-mer frequency, TF over GST control)"
same,binding signal,ETV6,"1.08 fold enrichment (6-mer frequency, TF over GST control)"

# Source: PMC7862700, “An all-to-all approach to the identification of sequence-specific readers for epigenetic DNA modifications on cytosine”
